hERG WT inh = KCNH2 (human, wildtype) channel inhibition | Q12809 | activity change, % at 1.84 µM | 340,000 compounds, 0.37% hits | U2OS, BacMam KCNH2, thallium flux FluxOr; hits give low values | AID 720551;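 active means maximum activity change below -70%; inconclusive means maximum activity change between -70% and -50%; inactive means maximum activity change above -50%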
Target sequence (Q12809 whole entry, looked up): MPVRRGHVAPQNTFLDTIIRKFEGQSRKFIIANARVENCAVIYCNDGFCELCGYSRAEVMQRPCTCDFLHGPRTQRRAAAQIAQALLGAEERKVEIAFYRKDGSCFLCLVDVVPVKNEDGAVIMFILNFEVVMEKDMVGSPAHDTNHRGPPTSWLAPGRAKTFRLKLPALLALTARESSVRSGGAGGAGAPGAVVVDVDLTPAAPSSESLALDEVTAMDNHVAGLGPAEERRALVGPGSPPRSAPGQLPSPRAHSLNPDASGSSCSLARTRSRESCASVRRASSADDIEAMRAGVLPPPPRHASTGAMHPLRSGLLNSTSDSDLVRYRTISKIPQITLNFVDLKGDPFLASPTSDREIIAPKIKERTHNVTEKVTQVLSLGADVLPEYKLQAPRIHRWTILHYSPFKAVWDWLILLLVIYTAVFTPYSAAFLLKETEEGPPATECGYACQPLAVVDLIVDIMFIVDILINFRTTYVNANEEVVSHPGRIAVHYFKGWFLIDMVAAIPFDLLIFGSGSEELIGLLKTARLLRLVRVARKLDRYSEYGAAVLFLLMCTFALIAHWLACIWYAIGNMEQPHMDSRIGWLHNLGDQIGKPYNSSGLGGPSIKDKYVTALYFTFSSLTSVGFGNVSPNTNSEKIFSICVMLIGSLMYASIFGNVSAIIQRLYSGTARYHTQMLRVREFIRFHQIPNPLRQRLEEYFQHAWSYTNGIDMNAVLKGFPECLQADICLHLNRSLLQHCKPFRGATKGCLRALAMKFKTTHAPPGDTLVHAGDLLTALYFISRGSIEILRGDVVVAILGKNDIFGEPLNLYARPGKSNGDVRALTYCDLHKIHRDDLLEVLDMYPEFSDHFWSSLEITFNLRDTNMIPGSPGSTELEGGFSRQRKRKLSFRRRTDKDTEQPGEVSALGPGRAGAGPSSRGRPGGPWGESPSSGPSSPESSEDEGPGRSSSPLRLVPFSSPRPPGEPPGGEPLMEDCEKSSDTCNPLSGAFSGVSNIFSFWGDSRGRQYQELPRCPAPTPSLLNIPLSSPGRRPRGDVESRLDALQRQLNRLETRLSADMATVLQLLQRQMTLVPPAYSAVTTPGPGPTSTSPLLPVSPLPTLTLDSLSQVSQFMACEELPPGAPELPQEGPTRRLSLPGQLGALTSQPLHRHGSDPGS
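U2OS cells were transduced with wild-type KCNH2 virus (2.03 x 10^8 / mL) for 4 h at room temperature, then cultured overnight at 37 C. Thallium flux was read with FluxOr dye. Rate constants were normalized to DMSO controls.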
gsp agonist = gsp mutant agonism; gsp mutant cells, cAMP HTRF, 30 min; Potency, µM (titrated, usually from 76.9 µM), hits mostly activators; 340,000 compounds, 0.13% hits; active means well fitted activation curve with a large enough effect; inconclusive means small, poorly fitted or top-dose-only effect, or another doubt; inactive means no such curve, though single readings can be large or run the other way; cell line not stated here;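 further: phosphodiesterase inhibitor Ro 20-1724 added with compounds to block cAMP breakdown; nearly all actives have a fitted effect of over 60% in size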
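Cells in DMEM/10% FBS with G418 were pretreated with compounds in DMSO plus […] (300 uM stock) for 30 min at 37C. cAMP was measured by HTRF (cAMP-d2 plus anti-cAMP antibody-K) after 30 min at room temperature.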
Glioma ERSR ind = inducers of ER stress response in human glioma cells; Potency, µM, actives largely listed as activators; 420,000 compounds, 0.02% hits; U87-MG GRP78 promoter luciferase reporter, 16 h; active means well fitted activation curve with a large enough effect; inconclusive means small, poorly fitted or top-dose-only effect; inactive means no such curve, though single readings can be large or run the other way; further: series mostly up to about 76 µM; nearly all actives have a fitted effect of over 35% in size
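Stably transfected U87-MG glioma cells carrying a GRP78-based luciferase sensor; 16 h compound incubation. Luminescence end-point read 10 min after Bright-Glo addition at room temperature.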
pAkt inh = blocks phosphorylation of Akt; activity change, % for hits at 50 µM; AID 651550; Neuro2A IGF-stimulated pAkt S473 HTRF, 20 min; hits give low values; 360,000 compounds, 0.32% hits; in the data active means activity change below about -80%; inconclusive means mostly about -51% to -80%
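Single-point screen (50 µM final compound) in Neuro2A cells stimulated 20 min with 6 nM IGF at 37 deg C. After lysis, Ser473-phosphorylated Akt read by HTRF (ex 330 nm, em 615/665 nm) as the 665/615 ratio.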
KCNH2 3.1 block = inhibitors of human KCNH2 3.1 potassium channel isoform; 340,000 compounds, 0.95% hits; U2OS KCNH2 3.1, thallium flux FluxOr; hits give low values; activity change, % (tested at about 1.8 µM);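 active means maximum activity change below -70%; inconclusive means maximum activity change from -70% to -50%; inactive means maximum activity change above -50%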;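 further: thallium influx rate constant from kinetic fluorescence after stimulation buffer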
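Channel expression came from 3.1 mutant virus (1.77 x 10^8 /mL) applied to suspended U2OS cells for 4 h. Flux was tracked with FluxOr dye plus Red40 quencher, and kinetic rate constants normalized to controls.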
gsp antagonist = gsp mutant antagonism; 340,000 compounds, 0.4% hits; Potency, µM (top dose mostly 76.9 µM), most hits filed as inhibitors; gsp-mutant cells, cAMP HTRF, 30 min; calls by dose curve; cell line not stated here;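 further: intracellular cAMP measured with PDE inhibitor Ro 20-1724 present during compound exposure; nearly all actives have a fitted effect of over 65% in size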
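G418-selected cells were plated in DMEM/10% FBS for 16-24 h at 37C, then treated with compounds plus the PDE inhibitor […] (300 uM solution added) for 30 min at 37C. Intracellular cAMP was measured by HTRF after 30 min lysis at room temperature.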
Large screens that a line does not name were inactive. Compounds with a hit are over-represented: about 1.6% of the library has one in this group of screens.

COc1ccc2c(c1)C(=O)N1[C@H]3c4cc(Cl)ccc4OC[C@@H]3[C@H](c3ccccc3)[C@]1(C)C(=O)N2	KCNH2 3.1 block -85
Cc1oc(-c2ccccc2NC(=O)c2ccccc2)nc1CNC(=O)c1c(-c2ccccc2)noc1C	none (no result: hERG WT inh, gsp agonist, pAkt inh, KCNH2 3.1 block, gsp antagonist)
C=C(C)c1cccc(C(C)(C)NC(=O)N2CCN(C(=O)OCC)CC2)c1	KCNH2 3.1 block -71 (no result: gsp antagonist)
Cc1cc(O)c(C(C)C)cc1NC(=S)Nc1cc(C(C)C)c(O)cc1C	gsp antagonist 28µM
O=C(NC1CC1)C1CCN(S(=O)(=O)c2cc([N+](=O)[O-])ccc2Cl)CC1	none
CCCNC(=O)c1ccc(N2CCC3(CC2)CC(c2ccccc2)=NO3)c(NC(=O)c2cccc(OC)c2)c1	hERG WT inh -91.5, KCNH2 3.1 block -96.5
Cc1ccc2c(c1C)NC(=O)C21N2CCCC2C(C(=O)c2ccc3ccccc3c2)C12C(=O)Nc1ccccc12 (stereo not given)	KCNH2 3.1 block -86
O=C1c2ccccc2C(=O)N1CNc1ccccc1	pAkt inh -123%
O=C(Cc1ccc(Cl)cc1)Nc1ccccc1N1CCN(C(=O)c2ccccc2)CC1	KCNH2 3.1 block inconclusive, gsp antagonist 28µM
CC(C)NC(=O)C12CC3CC(C1)CC(C(=O)NC(C)C)(C3)C2	gsp agonist inconclusive, KCNH2 3.1 block -88
CCOC(=O)N1CCN(c2ncnc3c2[nH]c2ccc(F)cc23)CC1	gsp antagonist inconclusive
O=C(Nc1ccccc1N1CCCCC1)c1ccc([N+](=O)[O-])o1	none
COC(=O)c1sccc1S(=O)(=O)N1CCC(n2c(CC3CCCC3)nc3cccnc32)CC1	none (no result: hERG WT inh, gsp agonist, pAkt inh, KCNH2 3.1 block, gsp antagonist)
Cc1ccc(-c2noc(C3CCCN(C(=O)c4c(F)cccc4F)C3)n2)cc1 (stereo not given)	gsp antagonist inconclusive
O=C(c1cc(-c2cccc(Cl)c2)on1)N1CCN(c2ccccc2)CC1	none
CCCN(CCC)CC(O)CN(c1ccccc1)S(=O)(=O)c1ccc(C)cc1 (stereo not given)	hERG WT inh -96, KCNH2 3.1 block -81
C[C@H](NC(=O)c1nc[nH]c1C(=O)NCc1ccccc1)C(=O)OCc1ccccc1	gsp antagonist 11.2µM
Cc1cc(C)c2cc(C#N)c(N3CCCN(S(=O)(=O)c4ccccc4)CC3)nc2c1	KCNH2 3.1 block -70
CCN(CC)c1ccc(/C=C/C(=O)C2C(=O)C=C(C)OC2=O)cc1 (stereo not given)	hERG WT inh inconclusive, gsp agonist inconclusive, KCNH2 3.1 block -78
O=C(Nc1cccc(C(=O)NC2CC2)c1)c1ccc(Cl)c(S(=O)(=O)N2CCOCC2)c1	none
COC(=O)C(O)(CC(=O)Nc1ccccc1OC)C(F)(F)F (stereo not given)	pAkt inh -99%
COc1cccc(-c2ccc(NC(=O)C3CCCN(Cc4ccccn4)C3)cc2)c1 (stereo not given)	none (no result: gsp antagonist)
Cc1nc(C)c(C(=O)N2CCCC(C(=O)c3ccc4ccccc4c3)C2)s1 (stereo not given)	none
Cc1csc(SCC(=O)N2CCOc3ccc(C(O)C4CCCCC4)cc3C2)n1 (stereo not given)	none (no result: hERG WT inh, gsp agonist, pAkt inh, KCNH2 3.1 block, gsp antagonist)
CCCOC(=O)c1cccc(NC(=O)C(C)(C)C)c1	none
CC(=O)c1ccccc1-c1ccc2c(c1)CC(CNC(=O)Cc1c[nH]c3ccccc13)O2 (stereo not given)	none (no result: hERG WT inh, gsp agonist, pAkt inh, KCNH2 3.1 block, gsp antagonist)
O=C(NCC1Cc2cccc(-c3ncccn3)c2O1)C1CCCO1 (stereo not given)	none (no result: hERG WT inh, gsp agonist, pAkt inh, KCNH2 3.1 block, gsp antagonist)
OC[C@H]1O[C@@H](n2cnc3c2NC=NC[C@H]3O)C[C@@H]1O	none (no result: hERG WT inh, gsp agonist, pAkt inh, KCNH2 3.1 block, gsp antagonist)
CCC1(C2CCN(Cc3cc4ccccc4o3)CC2)NC(=O)N(CC2COc3ccccc3O2)C1=O (stereo not given)	none (no result: hERG WT inh, gsp agonist, pAkt inh, KCNH2 3.1 block, gsp antagonist)
Cc1ccc(C)n1-c1ccc(-c2nnc3n2CCCCC3)s1	gsp agonist 32µM
Cc1ccccc1NC(=O)Nc1ccccc1C(=O)NCc1ccccc1	none
CCOC(=O)c1c(C)nc2sc3c(=O)n(-c4ccc(C(C)=O)cc4)cnc3c2c1-c1ccc(Cl)cc1	KCNH2 3.1 block inconclusive
CCOCCCN(CCC#N)S(=O)(=O)c1ccc(S(=O)(=O)N2CCCC2)cc1	hERG WT inh -82
O=C(CSc1ncnc2c1oc1ccccc12)Nc1ccccc1C(F)(F)F	gsp agonist 32µM
COc1cc2c(-c3ccc(O)cc3)nc3c(c(C)nn3-c3ccccc3)c2cc1OC	none
Cc1ccc(Cn2nnc(C(=O)Nc3cccc(C)c3C)c2N)cc1	pAkt inh -109%
CCOc1ccccc1NC(=O)c1cccc(NC(=O)c2ccco2)c1	none
CCC1CN(CC(=O)NC(C)c2cn(C)nc2C)Cc2cc(OC)ccc2O1 (stereo not given)	none (no result: hERG WT inh, gsp agonist, pAkt inh, KCNH2 3.1 block, gsp antagonist)
CN(C)S(=O)(=O)n1cnc([C@@H]2[C@@H]3C(=O)OC[C@@H]3C[C@]23N=CN(Cc2ccccc2)C3=O)c1	none
CCCCC(CC)C(=O)Nc1cc(C(=O)NCCC)ccc1N1CCC2(CC1)CC(c1ccccc1)=NO2 (stereo not given)	hERG WT inh -109.4, KCNH2 3.1 block -94.0
CCN(C(=O)c1ccc(=O)n(C)n1)c1c(N)n(Cc2ccccc2)c(=O)[nH]c1=O	KCNH2 3.1 block -92.3
Clc1cc(Cl)c(OCC#CI)cc1Cl	none (no result: hERG WT inh, gsp agonist, pAkt inh, KCNH2 3.1 block, gsp antagonist)
COc1ccc(NC(=O)/C=C/c2ccc(OC(F)F)cc2)cn1	KCNH2 3.1 block -75
CCCCC(F)(F)[C@@]1(O)CC[C@H]2[C@H](CC(=O)[C@@H]2CCCCCCC(=O)O)O1	none (no result: hERG WT inh, gsp agonist, pAkt inh, KCNH2 3.1 block, gsp antagonist)
Cc1cc(C)cc(N(CC(=O)Nc2ccc(Br)cc2)S(=O)(=O)c2c(C)[nH]c(=O)[nH]c2=O)c1	KCNH2 3.1 block -109
CC(C)c1nc(C(N)=O)c2[nH]c(=O)n(-c3ccc(F)cc3)c2n1	none
CC1CCN(c2oc(-c3ccc(OCc4ccccc4Cl)cc3)nc2C#N)CC1	none (no result: hERG WT inh, gsp agonist, pAkt inh, KCNH2 3.1 block, gsp antagonist)
O=c1[nH]ncc(N2CCCCC2)c1Cl	none
COC(=O)c1c(O)cc(C(C)(C)C)n(-c2ccc(F)cc2)c1=O	hERG WT inh -116, gsp agonist inconclusive, KCNH2 3.1 block -216
COc1ccc(OCC(=O)N2CCN(c3nnc(-c4ccc(C)cc4)c4ccccc34)CC2)cc1	gsp antagonist 28µM
CCCCCC(=O)Nc1ccc(N2CCN(CC)CC2)c(Cl)c1	KCNH2 3.1 block -102
COc1ccc(N2CCN(C(c3ccc(C)cc3)c3nnnn3C(C)(C)C)CC2)cc1 (stereo not given)	none (no result: hERG WT inh, gsp agonist, pAkt inh, KCNH2 3.1 block, gsp antagonist)
O=C(NCCc1ccccc1)c1ccc(-c2ccccc2C(F)(F)F)o1	KCNH2 3.1 block -214 (no result: gsp agonist)
CCOC(=O)COc1ccc2c(C)c(CCN(CC)CC)c(=O)oc2c1	none (no result: hERG WT inh, gsp agonist, pAkt inh, KCNH2 3.1 block, gsp antagonist)
COc1ccc(-c2nc3ccccc3n2Cc2ccc(C)cc2)cc1	hERG WT inh -122 (no result: KCNH2 3.1 block)

Screening data deposited in PubChem by National Center for Advancing Translational Sciences (NCATS).
